Out of some 360,000 compounds screened, about 300 (0.083%) were called active. Cut-off read from the data, not from the text of the source: active = activation above about 40%; inconclusive = between about 15% and that limit; inactive = weaker than that. Many of the other results were omitted from the sample, so actives are more common in it than they were.
The compounds below were run against D(2) dopamine receptor (Homo sapiens) (UniProt P14416) (assay: Beta-Arrestin HTS for Positive Allosteric Modulators of the Human D2 Dopamine Receptor: Agonists). Conditions: DiscoveRx PathHunter D2 beta-arrestin, luminescence, 90 min; stronger effect = higher value; 100% = 57 uM dopamine signal.
From the text: There is great interest in identifying small molecule ligands for G-protein coupled receptors (GPCRs) as nearly 50% of all FDA-approved drugs target these important receptor proteins. […] Amongst the dopamine receptors (DARs), the D2 is arguably one of the most validated drug targets in neurology and psychiatry. For instance, all receptor-based antiparkinsonian drugs primarily work via stimulating the D2 DAR, whereas all FDA-approved antipsychotic agents are antagonists of this receptor. The D2 DAR is also therapeutically targeted in other disorders such as restless legs syndrome, tardive dyskinesia, Tourette's syndrome, and hyperprolactinemia.
To this end, a miniaturized qHTS screen was developed to be screened against the Molecular Libraries Small Molecule Repository (MLSMR). This assay seeks to identify agonists against the D2 DAR.
NIH Molecular Libraries Probe Production Network [MLPCN]
NIH Chemical Genomics Center [NCGC]
PI Name: David Sibley, National Institutes of Neurological Disorders and Stroke
DiscoveRx D2 cells were thawed from frozen stock and seeded at 2,100 cells/ 3 uL/well media (DiscoveRx Plating Reagent 2) with MultiDrop Combi dispenser (Thermo Scientific, Logan, UT) onto white tissue culture treated 1536-well Aurora plates (Brooks Automation, Chelmsford, MA) and allowed to attach overnight at 37 deg C, 5% CO2. Next, 23 nL/well of compound solutions in DMSO were added with a pintool transfer (Kalypsis, San Diego, CA). As the positive control, 1 uL/well dopamine (EC100, 57 uM final concentration) diluted in buffer (HBSS + 10 mM HEPES + SMB + 0.1% Tween-20) was dispensed to 1 column of each plate. The rest of the plate was dispensed with buffer only, 1 uL/well as well. The cells were stimulated by compounds or dopamine control for 90 minutes at 37 deg C, 5% CO2, after which 1.5 ul/well of DiscoveRx detection reagent was added with BioRAPTR FRD dispenser. The detection reagent was prepared by mixing of Galacton Star Substrate, Emerald II solution and PathHunter buffer (supplied by the assay kit) together at 1:5:19 proportion accordingly just prior to dispensing. The plates were incubated at ambient temperature for 1 hour and then the luminescent signal was read on ViewLux plate reader (PerkinElmer, Waltham, MA).

Chain of D(2) dopamine receptor (Homo sapiens) (P14416 whole entry, looked up): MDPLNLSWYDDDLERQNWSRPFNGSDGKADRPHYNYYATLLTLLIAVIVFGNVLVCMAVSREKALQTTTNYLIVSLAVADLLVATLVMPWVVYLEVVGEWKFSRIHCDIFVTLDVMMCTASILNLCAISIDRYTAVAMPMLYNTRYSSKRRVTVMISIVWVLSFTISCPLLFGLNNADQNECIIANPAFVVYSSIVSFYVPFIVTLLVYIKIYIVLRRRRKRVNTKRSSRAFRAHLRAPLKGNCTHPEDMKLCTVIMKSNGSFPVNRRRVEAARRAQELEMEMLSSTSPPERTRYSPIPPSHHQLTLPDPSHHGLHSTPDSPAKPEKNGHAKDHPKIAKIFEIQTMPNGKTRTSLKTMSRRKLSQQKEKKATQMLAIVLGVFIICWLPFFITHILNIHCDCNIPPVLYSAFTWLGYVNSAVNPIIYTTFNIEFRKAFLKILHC

| SMILES | activation |
| --- | --- |
| Cn1nc(C(=O)OCC(=O)N(Cc2ccccc2)C(C)(C)C)c2ccccc2c1=O | -5.43% (inactive) |
| CCCN(CCc1ccccc1)C1CCc2c(O)cccc2C1 (centres undefined) | 56.1% (active) |
| CC(C)(C)C(=O)OCc1nc(-c2ccc(O)c(O)c2)cs1 | 78% (active) |
| O=C(NCc1ccco1)c1ccc(NS(=O)(=O)c2cccc([N+](=O)[O-])c2)cc1 | 2.68% (inactive) |
| COc1cccc(-c2cnc3c(NC(C)=O)cc(-c4cc(F)ccc4OC)cn23)c1 | 2.15% (inactive) |
| O=C1c2ccccc2C(=O)N1CCC(O)C[N+](=O)[O-] (centres undefined) | -2.92% (inactive) |
| Cc1ccc(C(=O)NC2CCCC(C)C2C)cc1S(=O)(=O)N1CCCCC1 (centres undefined) | -2.55% (inactive) |
| COc1ccc(S(=O)(=O)N(C)C[C@H]2OCc3cnnn3CCCC(=O)N([C@H](C)CO)C[C@H]2C)cc1 | 4.14% (inactive) |
| CN(C)C(=O)c1nc2ccc(Cl)cn2c1CN1CCN(c2ncccn2)CC1 | -28.2% (inactive) |
| COc1ccc(-c2ccc3nnc(SCC(=O)Nc4ccc(NC(C)=O)cc4)n3n2)cc1 | 0.231% (inactive) |
| O=c1ccc(-c2ccc(S(=O)(=O)Nc3ccccc3)o2)n[nH]1 | -1.56% (inactive) |
| O=C(Nc1ccc(Cl)c(Cl)c1)N1CC=C(c2ccccc2)CC1 | -2.15% (inactive) |
| CC(=O)NC(c1ccccc1)c1nc(-c2ccccc2C)cs1 (centres undefined) | 73.4% (active) |
| O=C(CN1CCN(S(=O)(=O)c2ccc3ccccc3c2)CC1)NC(=O)NC1CCCCC1 | -2.7% (inactive) |
| Cc1ccc2cccc(S(=O)(=O)N3CCN(c4ccccc4F)CC3)c2n1 | 1.48% (inactive) |
| O=C(CC1SC(=Nc2ccccc2)N(Cc2ccccn2)C1=O)Nc1cccc(Cl)c1 (centres undefined) | 0.599% (inactive) |
| O=c1onc(-c2c(F)cccc2F)n1-c1ccccc1Cl | 58.1% (active) |
| C/C(=N/Nc1nc(-c2ccccc2)c(CC(=O)O)s1)c1ccccc1 | -4.03% (inactive) |
| CCC(=O)c1c[nH]c(C(=O)NCC2CCCO2)c1 (centres undefined) | -0.182% (inactive) |
| CCC1C(C#N)=C(SC)NC2=C1C(=O)CC(C)(C)C2 (centres undefined) | -0.142% (inactive) |
| COc1ccc(CC(=O)NC(C)c2ccc(Cl)c(Cl)c2)cc1S(=O)(=O)N1CCOCC1 (centres undefined) | -3.32% (inactive) |
| O=C(CSc1ccccn1)Nc1nc2c(ccc3ccccc32)s1 | -0.569% (inactive) |

| SMILES | activation |
| --- | --- |
| CN(C(=O)c1cccc(NC(=O)Cc2ccc(NC(=O)C3CCCN(C(=O)C4CCCC4)C3)cc2)c1)C1CCC1 (centres undefined) | 1.94% (inactive) |
| CCCCNC(=O)c1nc(C2CCN(S(=O)(=O)c3ccc(F)c(F)c3)CC2)oc1-c1cccc(C(F)(F)F)c1 | -1.93% (inactive) |
| CC(=O)c1c(N2CCN(c3ccc(F)cc3)CC2)nc(=S)n(-c2ccccc2)c1C | -6.73% (inactive) |
| Cc1csc(NC(=O)CSc2nnc(-c3cccnc3)o2)n1 | -2.74% (inactive) |
| CC(C)c1ccc(N(C(=O)c2ccco2)C(C(=O)NC2CCCC2)c2cccnc2)cc1 (centres undefined) | 1.27% (inactive) |
| COC(=O)C1CC2=C(CC(C)(C)CC2=O)N(c2ccccc2)C1=O (centres undefined) | -1.92% (inactive) |
| Cc1c(NC(=O)C(C)OC(=O)c2cc3c4ccccc4n(C)c3s2)c(=O)n(-c2ccccc2)n1C (centres undefined) | -5.25% (inactive) |
| O=C(Cn1c(-c2ccc(Cl)cc2)noc1=O)N1CCN(c2ccccc2F)CC1 | 3.21% (inactive) |
| COc1cc(NC(=O)C2CCN(c3cnccn3)CC2)cc(OC)c1 | -4.96% (inactive) |
| CC(NCc1ccccc1OC1CCCC1)c1ccccc1 (centres undefined) | -2.1% (inactive) |
| COc1ccc(N(CC(=O)Nc2cc(OC)cc(OC)c2)S(=O)(=O)c2c(C)n[nH]c2C)cc1 | -3.11% (inactive) |
| COCc1[nH][nH]c(=O)c1C=Nc1ccc(F)cc1F | -3.8% (inactive) |
| Cc1ccc(-c2csc(C(C#N)=C(O)CN3CCN(C(=O)c4ccco4)CC3)n2)cc1 | 9.93% (inactive) |
| CC(OC(=O)CNS(=O)(=O)/C=C/c1ccccc1)C(=O)Nc1ccc(S(=O)(=O)N2CCCC2)cc1 (centres undefined) | 0.137% (inactive) |
| CCOc1ccc(CN2CCC(n3nccc3NC(=O)C3CC3)CC2)cc1CO | 4.34% (inactive) |
| CC(C)c1cccc(C(C)C)c1Nc1cn[nH]c1 | 8.06% (inactive) |
| C[C@H](CO)N1C[C@H](C)[C@@H](CN(C)S(=O)(=O)c2ccc(F)cc2)OCc2cnnn2CCCC1=O | -9.17% (inactive) |
| CC1=C(C(=O)Nc2cccc(C(=O)NCC(C)c3ccccc3)c2)SCCO1 (centres undefined) | 2.99% (inactive) |
| O=c1ccc2cc(S(=O)(=O)N3CCN(c4ccccc4)CC3)ccc2o1 | -0.365% (inactive) |
| C/C=C/C(=O)Nc1nnc(C(C)C)s1 | -0.338% (inactive) |
| CC(=O)c1nn(-c2ccccc2)c(=Nc2ccccc2)cc1C | -5.64% (inactive) |
| CN(C)c1ccc(CNC2C3CC4CC(C3)CC2C4)cc1 (centres undefined) | -0.168% (inactive) |
